Experimental data as given in PubChem BioAssay.
Activity calls are given as the source filed them.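 Rule for the calls: active = calcium signal rise more than 3 SD above the low-dose agonist control mean, in both duplicate plates and the primary screen; inactive = the rest.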

Assay: nonspecific potentiation of DAMGO calcium response – cell-based, HEK293 mu-opioid receptor line, counter-screen for TRPC4 allosteric potentiator project, confirmation (AID 449724);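 note: HEK293 cells carrying mu-opioid receptor only with no TRPC4 channel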
Conditions: HEK293 mu-opioid receptor cells, Fluo-4 calcium flux, at 10 µM; compound added before EC20 DAMGO stimulus unless noted

Question: With `COc1ccc(O)c(CN2CCCC(C(=O)c3sccc3C)C2)c1` (stereo unspecified) as the molecule, how does the outcome read?
Answer: inactive

Question: Which outcome does the source give for `Clc1ccc(OCC#CCN2CCCC2)cc1` here?
Answer: inactive

Question: With `O=C(c1cccc(C(F)(F)F)c1)C1CCCN(Cc2ccccc2O)C1` (stereo unspecified) as the molecule, how does the outcome read?
Answer: inactive

Question: With `CCOC(=O)C1(CCc2ccccc2)CCN(Cc2ccco2)CC1` as the molecule, how does the outcome read?
Answer: inactive

Question: Which outcome does the source give for `Nc1ccccc1-[n+]1c(-c2ccccc2)cc(-c2ccccc2)cc1-c1ccccc1` here?
Answer: inactive

Question: For `CCc1nccc2c1[nH]c1ccccc12`, which outcome is on record?
Answer: inactive

Question: Which outcome does the source give for `CCOC(=O)C(O)(c1ccc(NC(=S)NC(=O)c2ccc(Cl)cc2Cl)c(C)c1)C(F)(F)F` (stereo unspecified) here?
Answer: inactive

Question: With `COc1ccc(OC)c(N2Cc3ccccc3C2=N)c1` as the molecule, how does the outcome read?
Answer: inactive

Question: For `CCOc1c(Cl)cc(CNC(C)C(O)c2ccccc2)cc1OC` (stereo unspecified), which outcome is on record?
Answer: inactive

Question: With `Cc1cccc(N2CCc3c2nc2ccccc2c3N)c1` as the molecule, how does the outcome read?
Answer: inactive

Question: With `COc1ccc(C)cc1NC1=NC(C)(C)CS1` as the molecule, how does the outcome read?
Answer: inactive

Question: With `N=c1n(CCO)c2ccccc2n1Cc1ccccc1` as the molecule, how does the outcome read?
Answer: inactive

Question: Which outcome does the source give for `CCc1ccc(OCCCN=C(C)c2c(O)n(C)c(=O)n(C)c2=O)cc1` here?
Answer: inactive [setting not given]

Question: For `O=C(CN1CCCC1)Nc1ccc(Cl)cc1C(=O)c1ccccc1`, which outcome is on record?
Answer: inactive

Question: For `O=C(c1ccc(Cl)cc1)C1CCCN(C2CCSCC2)C1` (stereo unspecified), which outcome is on record?
Answer: inactive

Question: With `Cc1ccc(C2CN(C)CC2C(=O)c2ccc(F)cc2)cc1` (stereo unspecified) as the molecule, how does the outcome read?
Answer: inactive

Question: Which outcome does the source give for `O=C(Cc1ccccc1)N1CCN(Cc2cccc(Br)c2)CC1` here?
Answer: inactive

Question: With `Cc1cccc(N=Cc2c(O)n(-c3ccccc3C)c(=O)[nH]c2=O)c1` as the molecule, how does the outcome read?
Answer: inactive [setting not given]

Question: For `CC(Cc1ccccc1Sc1ccccc1O)N(C)C` (stereo unspecified), which outcome is on record?
Answer: inactive

Question: With `COc1ccc(OC)c(CN2CCCC(C(=O)c3sccc3C)C2)c1` (stereo unspecified) as the molecule, how does the outcome read?
Answer: inactive

Question: With `CCCCc1ncc(CN2CCCC(C(=O)c3ccc(SC)cc3)C2)[nH]1` (stereo unspecified) as the molecule, how does the outcome read?
Answer: inactive
